Data: ChEMBL document CHEMBL3433997, “St. Jude Leishmania screening dataset” (2016)

Legend:
Format in all cases: functional
[1] = target: Solute carrier family 2, facilitated glucose transporter member 1 (Homo sapiens) (UniProt P11166); test: ST_JUDE_LEISH: Cytotoxicity at 2uM final concentration against transgenic Leishmania Mexicana promastigotes LmGLUT1 that are glucose transport deficient and complemented with the human glucose transporter GLUT1. Activity is measured by DNA content using SYBR green in vitro
[2] = target: Hexose transporter 1 (Plasmodium falciparum) (UniProt O97467); test: ST_JUDE_LEISH: Cytotoxicity at 2uM final concentration against transgenic Leishmania Mexicana promastigotes LmPfHT that are glucose transport deficient and complemented with the Plasmodium falciparum hexose transporter. Activity is measured by DNA content using SYBR green in vitro
[3] = target: Glucose transporter (Leishmania mexicana) (UniProt O61059); test: ST_JUDE_LEISH: Cytotoxicity at 2uM final concentration against transgenic Leishmania Mexicana promastigotes LmGT2 that are glucose transport deficient and complemented with the L. Mexicana glucose transporter 2. Activity is measured by DNA content using SYBR green in vitro

Solute carrier family 2, facilitated glucose transporter member 1 (Homo sapiens), sequence (P11166 whole entry): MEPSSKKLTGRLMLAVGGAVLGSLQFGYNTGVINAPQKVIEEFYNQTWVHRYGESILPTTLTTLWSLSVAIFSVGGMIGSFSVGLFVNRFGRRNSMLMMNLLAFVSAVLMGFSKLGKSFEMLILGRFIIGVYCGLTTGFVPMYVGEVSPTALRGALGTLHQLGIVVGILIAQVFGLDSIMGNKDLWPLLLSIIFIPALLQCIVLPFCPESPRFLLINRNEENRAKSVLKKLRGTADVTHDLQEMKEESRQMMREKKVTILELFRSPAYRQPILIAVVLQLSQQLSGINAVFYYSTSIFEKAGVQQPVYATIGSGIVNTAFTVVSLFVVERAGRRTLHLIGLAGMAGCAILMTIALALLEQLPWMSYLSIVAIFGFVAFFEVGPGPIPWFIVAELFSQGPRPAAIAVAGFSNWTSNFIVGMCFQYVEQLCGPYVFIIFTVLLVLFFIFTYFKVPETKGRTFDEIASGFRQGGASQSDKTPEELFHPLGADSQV

Structure (SMILES) | inhibition [1] | inhibition [2] | inhibition [3]
N#Cc1ccc(Cn2ccc3c4c(N)nc(N)nc4ccc32)cc1 | 82.6% | 84.2% | 77.7%
CC(=O)c1ccc(S(=O)(=O)N2CCC(C(=O)Nc3ccccc3N3CCCC3)CC2)cc1 | 0.87% | 0.67% | -0.38%
CC(=O)Oc1c(C2CCN(CCCCNC(=O)c3ccc(-c4ccc(C#N)cc4)cc3)CC2)ccc2c1CCCC2 | 0.47% | 1.16% | 1.58%
O=C(Nc1ccccc1N1CCOCC1)c1ncoc1-c1ccccc1C(F)(F)F | 3.99% | 2.36% | 2.48%
O=C(NCC1CCN(Cc2cccc(C(F)(F)F)c2)C1)c1cc(-c2cccc(C(F)(F)F)c2)cs1 (stereo unspecified) | 3.9% | 2.69% | 5.94%
CN1CCN(c2ccc(-c3cc(-c4ccncc4)c(-c4ccc(Cl)c(O)c4)o3)cc2)CC1 | -0.86% | 0% | -1.14%
O=C(Nc1cccnc1)c1cn(-c2ccccc2)nc1-c1cccs1 | 3.18% | 1.81% | -1.31%
COc1ccc2nccc([C@@H](O)CN3CCC(NCc4cc5sccc5nc4C(F)(F)F)CC3)c2c1 | 3.75% | 1.89% | -4.21%
COC(=O)Cc1ccc(N)c2ccccc12 | -0.85% | -0.46% | -2.13%
O=C(c1ccc(O)c(-c2cc(Cl)cc(Cl)c2)c1)N1CCCC1 | 1.89% | 0.9% | -0.96%
Cc1csc(NC(=O)c2cn(-c3ccccc3)nc2-c2cccs2)n1 | 6.04% | 4.44% | 0.74%
COc1ccc(CNC2CCN(C)CC2)cc1-c1ccc(S(=O)(=O)NCC2CCCO2)s1 (stereo unspecified) | 3.99% | 4.98% | 5.52%
O=C(/C=C/c1ccc(Cl)cc1)NCCCCCN1CCCN(C(=O)Nc2ccc(F)c(Cl)c2)CC1 | 5.5% | 3.92% | 4.64%
COc1cc(C=NNc2cc(C)nc3c(OC)cccc23)cc(OC)c1OC | 7.21% | 3.3% | 3.68%
O=C(/C=C/c1ccc(Cl)c(Cl)c1)NC1CCC(CN2CCC(c3c[nH]c4ccncc34)CC2)CC1 (stereo unspecified) | 0.22% | 0.56% | 0.65%
O=C(NC1CCC(N2CCC(Cc3ccc(F)cc3)CC2)CC1)c1cc2ccccc2[nH]1 (stereo unspecified) | 0.56% | 0.08% | 0.47%
Cc1oc(-c2ccccc2)nc1CCOc1ccc(C[C@H](Nc2ccccc2C(=O)c2ccccc2)C(=O)NCc2ccccn2)cc1 | 4.4% | 4.88% | 4.35%
Cc1cccc2sc(N(CCCn3ccnc3)C(=O)C=Cc3cccs3)nc12 | 12.6% | 12.7% | 6.56%
O=C(Nc1ccc(Cl)cc1)Nc1cccc(-c2ccc(-c3nc4cc(F)ccc4[nH]3)cc2)c1 | 6.12% | 1.78% | 4.76%
CCCCc1ccc(CCNCCCCCCNCCc2ccc(O)c(O)c2)cc1 | 0.01% | -0.03% | -1.2%
CCc1ccc(-c2cnc(N)c3cc(-c4ccnc(N)n4)ccc23)cc1 | -0.81% | -4.63% | -1.72%
O=S(=O)(c1cc(Cl)ccc1Cl)N1CCCCC(c2ccc(C(F)(F)F)cc2)=N1 | 0.47% | 2.66% | 5.01%
O=C(Nc1ccccc1O)C1CCN(c2ncnc3cc(-c4ccc(F)cc4)sc23)CC1 | 1.73% | 2.48% | -2.46%
O=C(CCc1cccc(O)c1)NCC(NCCCNc1cc(=O)c2ccccc2[nH]1)c1cc(Br)cc(Br)c1 (stereo unspecified) | 8.91% | 5.63% | 6.84%

Structure (SMILES) | inhibition [1] | inhibition [2] | inhibition [3]
CCCC1N=C(N)N=C(N)N1c1ccc(C)cc1 (stereo unspecified) | 4.06% | 2.51% | 2.47%
Cn1ccnc1CNC(=O)c1ccc(-c2ccc(-c3nc4cc(C(F)(F)F)ccc4[nH]3)s2)cc1 | 4.17% | 3.3% | 2.03%
CCOc1cc(CC)ccc1C1CCN(CCN2CCC(NC(=O)c3ccc(-c4ccc(C#N)cc4)cc3)CC2)CC1 | -0.43% | 0.77% | 1.19%
COc1ccc(Nc2nccc(N3CCC(NC(=O)C(C)c4ccc(Cl)cc4)CC3)n2)cc1 (stereo unspecified) | 0.43% | 0.07% | 0.26%
COc1cc2nc(NCCn3cccn3)nc(NCCc3ccccc3)c2cc1OC | 7.22% | 3.02% | 6.96%
CC(C)(C)c1ccc(NC(=O)c2cccc(CN3CCCN(Cc4cccc(Cl)c4)CC3)c2)cc1 | 5.32% | 4.37% | 2.14%
C=CCOc1ccc(C(=O)Nc2nonc2-c2ccc(OC)c(OC)c2)cc1 | 1% | 1.23% | 1.78%
Cc1ccc(C2=NNC3(S2)C(=O)N(C)c2ccccc23)cc1 (stereo unspecified) | 5.66% | 8.24% | 9.09%
COc1cccc2c(NN=Cc3cccc(Cl)c3)cc(C)nc12 | -0.65% | 0.14% | 1.05%
COc1ccc(CNCc2ccc(-c3ccc(-c4nc5cc(C(F)(F)F)ccc5[nH]4)cc3)cc2)cc1 | 3.97% | 1.19% | 3.06%
Cc1cc(N(C)C2CCN(CC3CCCCC3)C2)nc(Nc2ccc(Br)cc2)n1 (stereo unspecified) | 2.84% | 4.85% | 2.06%
Nc1c(Cl)cc(C(O)CNCCCCCCOCCC=C2CCOCC2)cc1Cl (stereo unspecified) | -0.91% | 0.32% | -1.31%
COc1cc2nccc(Nc3cc(C)cc(O)c3)c2cc1OC | 2.64% | 3.99% | 0.8%
O=C(c1cccc(-c2noc(C(F)(F)F)n2)c1)N1CCN(c2nsc3ccccc23)CC1 | -0.16% | -1.92% | -1.66%
CC(=O)c1ccc(NC(=O)CSc2nc(-c3ccccc3Cl)ns2)cc1 | 2.79% | 10.3% | 9.72%
O=C(/C=C/c1ccc(Cl)c(Cl)c1)NCCCCCCN1CCCN(C(=O)Nc2ccc(Cl)c(Cl)c2)CC1 | 2.36% | 2.49% | -2.06%
CC(C)CCNC(=O)C1Cc2c([nH]c3cc(Br)ccc23)C2(CCN(Cc3ccccc3)CC2)N1 (stereo unspecified) | 15% | 11.3% | 14.8%
O=C(Nc1ccc(OC(F)(F)F)cc1)Nc1ccc([N+](=O)[O-])cc1 | 1.82% | 2.15% | 1.9%
COc1ccc(CNC(=O)NC2CCN(c3ccnc(Nc4ccc(F)cc4)n3)CC2)cc1 | 0.86% | 1.1% | 0.64%
CCCCCCCCNc1c2ccc(Cl)cc2nc2ccc(OC)cc12 | 7.33% | 7.51% | 5.8%
Cc1cccc(CNc2nc(C)cc(N[C@@H](Cc3ccccc3)C(=O)NCCc3ccccc3)n2)c1 | 3.88% | 3.72% | 0.77%
COc1ccccc1C1CCN(C2CCC(NC(=O)/C=C/c3ccc(OC(F)(F)F)cc3)CC2)CC1 (stereo unspecified) | 0.94% | 1.54% | 2.36%
CCCN(CCCN(CCCN(CCC)C(C)C)c1cc(C)nc(Nc2ccc(Cl)cc2)n1)C(C)C | 9.21% | 7.26% | 6.27%
O=C(Nc1ccc2oc(-c3ccc(Cl)cc3Cl)nc2c1)c1ccc([N+](=O)[O-])o1 | 88.9% | 54.3% | 11%

Structure (SMILES) | inhibition [1] | inhibition [2] | inhibition [3]
COc1c(C2CCN(CCCCNC(=O)C=Cc3ccccc3C(F)(F)F)CC2)ccc2c1CCCC2 | -0.06% | -0.81% | -0.49%
CN(CCO)Cc1cccc(-c2ccc(NC(=O)c3cccc(C#N)c3)cc2)c1 | 1.6% | 0.52% | -2.56%
CCCCCC(C)C(C)c1cc(O)c2c(c1)OC(C)(C)C=C2c1cc[n+]([O-])cc1 (stereo unspecified) | 11% | 10.4% | 9.99%
CCCCCCCCc1c(C)nc(C)c(C#N)c1O | 5.8% | 6.51% | 5.78%
O=C(N[C@H]1CCN(CCc2ccc(O[C@H]3CCNC3)c(Cl)c2)C1)c1ccc(Cl)c(Cl)c1 | 1.64% | 1.22% | 3.35%
CCN(CC)CCN(Cc1ccc(-c2ccc(C(F)(F)F)cc2)cc1)C(=O)Cn1c(SCc2ccc(F)cc2)nc(=O)c2ccccc21 | 4.02% | 1.11% | 1.8%
N#Cc1ccc(N(CCOC(=O)c2ccc(Br)s2)Cc2ccccc2C(F)(F)F)cc1C(F)(F)F | 1.7% | 4.9% | 3.28%
Cc1ccn2cc(-c3ccc(NC(=O)c4ccc(Br)o4)cc3)nc2c1 | 1.17% | 2.74% | 0.61%
O=C(NCCCCN1CCC(c2ccc3c(c2OCc2ccncc2)CCCC3)CC1)c1ccc(-c2ccc(C(F)(F)F)cc2)cc1 | 1.51% | 1.48% | 0.42%
COc1ccc2nccc(N(C)CC3(O)CCC(NCc4ccc5c(n4)NC(=O)CS5)CC3)c2n1 (stereo unspecified) | 3.69% | 3.78% | 1.23%
Cc1[nH]c(C)c(-c2ccc(-c3ccc(OC(F)(F)F)cc3)cc2)c(=O)c1Cl | 4.71% | 3.77% | -2.04%
c1csc(-c2ccc3c(c2)CC(NCc2c[nH]c4cnccc24)C3)c1 (stereo unspecified) | 4.86% | 5.34% | 5.84%
Cc1ccc(N2CCN(C(=O)c3cccc(-c4cncc5nc(-c6ccco6)n(C)c45)c3)CC2)nc1 | 6.13% | 5.42% | 5.39%
O=C(Nc1ccc(I)cc1)N1CCc2sccc2C1CN1CCCCC1 (stereo unspecified) | 12.2% | 9.79% | 10.5%
CNCCNCc1ccc(-c2ccc(-c3nc4cccc(C)c4[nH]3)cc2)cc1 | 5.52% | 4.65% | 4.77%
CCc1cn2c3c(cc(C(=O)N[C@@H](Cc4ccccc4)[C@H](O)CNC4CCOCC4)cc13)N(CC(F)(F)F)S(=O)(=O)CC2 | 2.22% | 2.72% | 0.88%
N#Cc1ccc(/C=C/C(=O)NCCCCCN2CCCN(C(=O)Nc3ccc(Cl)c(C(F)(F)F)c3)CC2)cc1 | 1.18% | 1.14% | 1.57%
Clc1cc(Nc2ncnc3cc(C#C[C@H]4CCCN4)sc23)cc2nc(Cc3ccccc3)[nH]c12 | 1.94% | -0.56% | -1.61%
CC(C)N1CCC(NC(=O)N2CCCN(c3ncnc4cc(-c5ccc(Cl)cc5)sc34)CC2)CC1 | -0.49% | 0.6% | -3.09%
N=C(N)NN=Cc1ccc2c(c1)Cc1ccccc1-2 | 8.82% | 8.08% | 6.46%
COc1ccc2c(NN=Cc3ccc(F)cc3)ccnc2c1 | 1.29% | 2.43% | 1.85%
C[C@H](NC(=O)c1cc(-c2ccc(C(C)(C)C)cc2)no1)C(=O)O.C[C@H](NC(=O)c1conc1-c1ccc(C(C)(C)C)cc1)C(=O)O | -0.02% | 0.23% | 1.58%
Cc1csc(-c2nc(NCCc3c(C)noc3C)ncc2-c2ccsc2)n1 | 8.17% | 11.5% | 10.2%
COc1ccc(NC(=O)c2ccc(OCCCCCCCOc3ccc(C(=O)Nc4ccc(OC)c(N5CCN(C)CC5)c4)cc3)cc2)cc1N1CCN(C)CC1 | 0.98% | 0.63% | 1.11%
